According to PubChem BioAssay AID808 (Columbia University Molecular Screening Center, 2007):
The whole screen tested about 93,000 compounds, of which about 180 (0.19%) were called active. This is one part of a sample in which actives are shown more often than they occur.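 The calls were made as follows: active = activation above the screen mean plus 3 SD, with well images confirming the hit on visual review (cut at about 28% in these data, passing the limit was not always enough); inconclusive = activation above that limit but images do not confirm it; inactive = activation not above that limit.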

Assay: enhancers of endothelial VCAM-1 upregulation by TNFa – imaging, HUVEC, TNFa stimulus, immunofluorescence, primary screen (AID 808);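 also: signal is the number of cytoplasmic VCAM-1 stained grains per positive cell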
Conditions: HUVEC TNFa-stimulated VCAM-1 immunofluorescence, high-content imaging; at 2 µM; active compounds read high
With `COC(=O)CN1C(=O)C2(C(C(=O)OC)=C(N)Oc3ccccc32)C2=C1CC(C)(C)CC2=O` (stereo not given) the activation was 33.9% (active).
With `O=C(NCC(c1cccnc1)N1CCN(c2ccccc2)CC1)Oc1ccccc1` (stereo not given) the activation was 1.5% (inactive).
In the case of `CNC(=O)N(C)c1nnc(C(C)(C)C)s1`, the activation is reported as 4.6% (inactive).
For `c1cncc(CNC2=NCCC2)c1`, the activation was -5.4% (inactive).
For `CCOC(=O)C(O)(c1ccc(N)c(OC)c1)C(F)(F)F` (stereo not given), the activation was -9.7% (inactive).
